In PubChem BioAssay one finds composite z-score and z-score data, which are given here for 22 compounds.

Molecules are shown by their SMILES. Activity calls are given as the source filed them. Unless noted, no rule for the calls is given here.

Assay [1] deals with XIP peptide (Xip251-270) binding. As to the kind of experiment: XIP fragment 251-270 binding compounds – biochemical, small-molecule microarray, fluorescence 635/667 nm, 0.1 µg/mL protein, primary screen (AID 1182). Particulars: fluorescent protein binding, 635 nm, higher = more signal, called active from +8 up or from −8 down.
For another assay, the system named is XIP peptide (Xip251-270). As to the kind of experiment: compounds binding XIP fragment 251-270 – biochemical, small-molecule microarray, fluorescence 635/667 nm, 0.5 µg/mL protein, primary screen (AID 1183). The conditions noted are these: fluorescence 635 nm, higher = more signal.
Assay [2] is described as follows: blood-stage malaria parasite viability loss – strain 3D7, DAPI fluorescence, 100 nL, primary screen (AID 1184).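 Also: parasites grown inside human red blood cells in medium with human serum.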 Particulars: P. falciparum 3D7 growth, 3 d, higher = more signal.
The target of assay [3] is Homeobox protein Hox-A13 (Mus musculus) (UniProt Q62424). As to the kind of experiment: disruptors of Hoxa13 oligonucleotide interaction – biochemical, fluorescence polarization, labeled oligonucleotide, primary screen (AID 1185). The conditions noted are these: Hoxa13:DNA binding, 15 min, higher = more signal, called active from +8 up or from −8 down.
The nature of assay [4]: blockers of DNA damage checkpoint Chk1 activation – imaging, HeLa, hydroxyurea, phospho-Chk1 antibody, percent positive cells, primary screen (AID 1186). The conditions noted are these: hydroxyurea-induced phospho-Chk1 immunofluorescence imaging, higher = more signal.
A short description of assay [5]: blockers of DNA damage checkpoint Chk1 activation – imaging, HeLa, hydroxyurea, phospho-Chk1 nuclear intensity, primary screen (AID 1187). The conditions noted are these: hydroxyurea-induced phospho-Chk1 immunofluorescence imaging, higher = more signal.

Sequence of Homeobox protein Hox-A13 (Mus musculus) (Q62424 whole entry, looked up): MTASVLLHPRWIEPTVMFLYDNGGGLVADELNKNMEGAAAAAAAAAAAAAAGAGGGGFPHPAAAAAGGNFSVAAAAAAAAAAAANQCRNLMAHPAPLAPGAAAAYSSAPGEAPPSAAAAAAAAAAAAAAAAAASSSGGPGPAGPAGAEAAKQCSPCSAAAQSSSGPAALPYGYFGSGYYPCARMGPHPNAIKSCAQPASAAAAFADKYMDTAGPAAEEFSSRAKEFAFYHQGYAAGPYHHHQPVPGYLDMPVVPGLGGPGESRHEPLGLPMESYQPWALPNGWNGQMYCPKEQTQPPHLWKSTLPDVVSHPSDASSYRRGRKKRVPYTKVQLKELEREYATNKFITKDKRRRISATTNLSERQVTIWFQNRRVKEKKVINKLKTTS

For the compound `C=CCC(OC(C)=O)[C@@H]1[C@@H](N(Cc2cccc3ccccc23)C(=O)c2cccc3ccccc23)c2cc(OCCCO)ccc2N1C(=O)Cc1ccc2ccccc2c1` (some centres not stated), the values for the composite z-score (in assay [1]; in the assay with XIP peptide (Xip251-270)) were 0.457 (inactive) and -0.716, respectively. Moreover, the z-score in assay [2] is -1.35; in assay [3], -2.12 (inactive); in assay [4], 0.233 (inactive); in assay [5], 0.42 (inactive).

Turning to `CCOC(=O)C1=CC[C@@H](c2ccccc2Cl)N(S(=O)(=O)c2ccc(C)cc2)[C@H]1c1cccc(OC)c1`, the composite z-score in assay [1] was 0.211 (inactive); in the assay with XIP peptide (Xip251-270) it was 0.246. Further, the z-score in assay [2] was -0.794; in assay [3], -1.18 (inactive); in assay [4] it was 0.0932 (inactive); in assay [5], -0.553 (inactive).

As for `CN(C)CCCC[C@@H]1NC(=O)[C@@H]2C[C@H](C(=O)NCCCCCCNC(=O)CS)[C@H](c3cccc(OCCO)c3)N2C1=O`, the composite z-score was 0.602 (inactive) in assay [1] and 0.667 in the assay on XIP peptide (Xip251-270). For the same compound, the z-score in assay [2] was -0.391; in assay [3], -2.01 (inactive); in assay [4], 0.134 (inactive); in assay [5] it was -0.332 (inactive).

As for `COc1ccc(NN2C(C(O)c3ccc(OC)cc3)C=CC3C(=O)N(C4CCCCC4)C(=O)C32)cc1` (configuration not stated), the values for the composite z-score (in assay [1]; in the assay on XIP peptide (Xip251-270)) were 1.3 (inactive) and 0.7, respectively. Moreover, the z-score in assay [2] was -0.346; in assay [3], -4.51 (inactive); in assay [4], -1.28 (inactive); in assay [5], -1.13 (inactive).

As to `CCCCNC(=O)c1ccc(C#C[Si](C)(C)C)c(OC(C)=O)c1`, the composite z-score is -0.0158 (inactive) in assay [1] and -0.351 in the assay with XIP peptide (Xip251-270). The z-score in assay [2] is -1.27; in assay [3], -4.82 (inactive); in assay [4] it was 0.0588 (inactive); in assay [5], 0.103 (inactive).

Turning to `O=C1NC(=O)C2C1C=CC(C(O)c1ccc(F)cc1)N2Nc1ccccn1` (configuration not stated), the composite z-score in assay [1] is -0.184 (inactive); in the assay with XIP peptide (Xip251-270), 0.13. Moreover, the z-score in assay [2] was 1.25; in assay [3], -1.55 (inactive); in assay [4], 0.255 (inactive); in assay [5], 0.0273 (inactive).

On to `CN(C)CCCC[C@@H]1NC(=O)[C@@H]2C[C@H](C(=O)NCc3ccc(F)cc3)[C@H](c3ccc(O)cc3)N2C1=O`, for which the composite z-score in assay [1] was -0.23 (inactive); in the assay on XIP peptide (Xip251-270), 0.886. Moreover, the z-score in assay [2] is -0.532; in assay [3] it was -1.16 (inactive); in assay [4] it was 0.336 (inactive); in assay [5], 0.142 (inactive).

Regarding `CCCC=C(CCC)[C@@H](NC(=O)c1ccco1)c1ccc(C(=O)OC)cc1`, the composite z-score in assay [1] is 0.192 (inactive); with XIP peptide (Xip251-270), 0.585. Also, the z-score was -0.465 in assay [2], -1.4 (inactive) in assay [3], -0.125 (inactive) in assay [4] and -0.17 (inactive) in assay [5].

For `COC(=O)c1ccc([C@H](NC(=O)c2ccccc2)[C@]2(C)C[C@H]2C2CCCCC2)cc1`, the composite z-score in assay [1] is -0.317 (inactive); in the assay on XIP peptide (Xip251-270) it was -0.199. Further, the z-score in assay [2] is -0.631; in assay [3] it was 3.23 (inactive); in assay [4], -0.198 (inactive); in assay [5], -0.123 (inactive).

As to `COCCn1c(C(=O)N2CCCC2)cc2c1C[C@H]1CN(C(=O)c3ccccc3)[C@@](Cc3ccccc3)(C(=O)OC)[C@@H]21`, the composite z-score in assay [1] was 1.06 (inactive); in the assay on XIP peptide (Xip251-270) it was 0.857. Moreover, the z-score in assay [2] is -1.22; in assay [3], -6.05 (inactive); in assay [4], 0.206 (inactive); in assay [5], 0.412 (inactive).

As for `COC(=O)C1=CC(CCCO)=CC(C2CC2)N(Cc2cccc(OC(F)(F)F)c2)C=C1C(=O)OC` (configuration not stated), the composite z-score in assay [1] is 0.737 (inactive); in the assay with XIP peptide (Xip251-270), 0.668. The z-score in assay [2] was -1.37; in assay [3], -7.83 (inactive); in assay [4], -0.316 (inactive); in assay [5] it was -0.0702 (inactive).

With `COc1ccc(C#Cc2ccc3c(c2)[C@]2(C(=O)N3)[C@H](C(=O)Nc3nc4ccccc4s3)[C@H]3C(=O)O[C@H](c4ccccc4)[C@H](c4ccccc4)N3[C@@H]2c2ccc(OCCO)cc2)cc1`, the composite z-score in assay [1] is -0.509 (inactive); with XIP peptide (Xip251-270), 0.782. Also, the z-score in assay [2] is -0.668; in assay [3] it was 1.71 (inactive); in assay [4], 0.218 (inactive); in assay [5], -0.0348 (inactive).

As for `CCCCC=C[C@@H](NC(=O)c1ccc(C(F)(F)F)cc1)c1ccccc1`, the composite z-score is 0.0581 (inactive) in assay [1] and -0.11 with XIP peptide (Xip251-270). For the same compound, the z-score in assay [2] was 0.185; in assay [3] it was -3.7 (inactive); in assay [4] it was -0.587 (inactive); in assay [5], -1.16 (inactive).

In the case of `[N-]=[N+]=NCc1ccccc1C[C@]1(C(=O)NCc2ccccc2)N=C(c2ccc(OCCCO)cc2)O[C@H]1c1ccccc1CN=[N+]=[N-]`, the composite z-score is 0.99 (inactive) in assay [1] and 0.628 in the assay with XIP peptide (Xip251-270). Further, the z-score was -2.24 in assay [2], 4.04 (inactive) in assay [3], -0.347 (inactive) in assay [4] and 0.0031 (inactive) in assay [5].

With `CC(C)c1ccc(NN2C(C(O)C(C)C)C=CC3C(=O)N(c4ccccc4)C(=O)C32)cc1` (configuration not stated), the composite z-score in assay [1] was 1.49 (inactive); in the assay with XIP peptide (Xip251-270) it was 0.778. The z-score is -0.63 in assay [2], -1.26 (inactive) in assay [3], -0.172 (inactive) in assay [4] and -0.0386 (inactive) in assay [5].

Consider `O=C1O[C@H](c2ccccc2)[C@H](c2ccccc2)N2[C@H]1[C@@H](C(=O)NC[C@H](O)c1ccccc1)[C@]1(C(=O)Nc3ccc(C#CCCO)cc31)[C@H]2c1ccccc1OCCO`, for which the composite z-score was 0.419 (inactive) in assay [1] and 0.693 in the assay with XIP peptide (Xip251-270). The z-score in assay [2] was -1.4; in assay [3], -4 (inactive); in assay [4], 0.125 (inactive); in assay [5], 0.46 (inactive).

For the compound `COC(=O)[C@@]1(Cc2ccc(F)cc2)[C@H]2c3cc(C(=O)N(C)C)n(CCn4cc([N+](=O)[O-])nc4C)c3C[C@H]2CN1C(=O)c1ccccc1`, the composite z-score in assay [1] was 0.128 (inactive); with XIP peptide (Xip251-270) it was 0.5. For the same compound, the z-score is 0.653 in assay [2], -2.06 (inactive) in assay [3], 0.581 (inactive) in assay [4] and 0.197 (inactive) in assay [5].

On to `COc1ccc(NC(=O)O[C@H]2[C@H](OC(=O)Nc3ccc4c(c3)OCO4)[C@H](OC(=O)Nc3ccc4c(c3)OCO4)[C@@H](OC)O[C@@H]2CO)cc1`, for which the composite z-score in assay [1] is 1.04 (inactive); in the assay with XIP peptide (Xip251-270), 0.866. In addition, the z-score in assay [2] was -2.24; in assay [3], -4.94 (inactive); in assay [4] it was -0.246 (inactive); in assay [5] it was 0.267 (inactive).

`COc1ccc([Si](C)(C)[C@@H]2[C@@H](CCO)O[C@]3(C(=O)N(Cc4ccccc4)c4ccc(N5C(=O)c6ccccc6Oc6ccccc65)cc43)[C@H]2C)cc1`: the composite z-score in assay [1] was 0.664 (inactive); in the assay on XIP peptide (Xip251-270), 0.299. Moreover, the z-score was -0.119 in assay [2], -1.08 (inactive) in assay [3], -0.83 (inactive) in assay [4] and -0.253 (inactive) in assay [5].

Turning to `COCCOC(=O)N1C(=O)[C@@]2(c3cc(C#CCCO)ccc31)[C@H](C(=O)N1CCN(c3ncccn3)CC1)[C@H]1C(=O)O[C@H](c3ccccc3)[C@H](c3ccccc3)N1[C@@H]2c1ccc(O)cc1`, the composite z-score in assay [1] was 1.43 (inactive); with XIP peptide (Xip251-270) it was 0.802. Besides, the z-score is -0.278 in assay [2], -2.3 (inactive) in assay [3], -0.416 (inactive) in assay [4] and -0.772 (inactive) in assay [5].

As for `CCC[C@@H]1[C@@H](Sc2ccccc2)[C@@H](C(=O)O)[C@H](c2ccc(C)cc2)N1S(=O)(=O)c1ccc(C)cc1`, the composite z-score in assay [1] is 0.163 (inactive); in the assay on XIP peptide (Xip251-270) it was 0.787. The z-score in assay [2] was 0.552; in assay [3] it was -5.85 (inactive); in assay [4], 0.275 (inactive); in assay [5] it was 0.971 (inactive).

Turning to `COc1ccc(CCNC(=O)[C@@]2(Sc3ccc(C)cc3)CC(=O)N(C(C)C)[C@@H]2c2ccc(CO)cc2)cc1`, the composite z-score was 0.117 (inactive) in assay [1] and 0.66 in the assay on XIP peptide (Xip251-270). Moreover, the z-score in assay [2] is -0.302; in assay [3] it was -3.28 (inactive); in assay [4] it was 0.0372 (inactive); in assay [5], -0.0512 (inactive).
